Sampled rows, rich in hits. Any-hit rate of the full collection: about 1%.
RECQ1 inh-1 – blocks DNA unwinding by human RECQ1; Potency, µM (series often up to 57.3 µM), without a hit: at the highest dose activity, negative = inhibition, most hits filed as inhibitors; actives 0.54% (n = 240,000); RECQ1 DNA unwinding, red fluorescence kinetic read;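 also: plate controls were vehicle for no effect and no enzyme for full effect; nearly all actives have a fitted effect of over 30% in size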
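RECQ1T1 50 nM; forked duplex (20 bp + 30-nt ss tails) 200 nM, ATP 2 mM final; pH 8.0, 2 mM MgCl2, 2.5 ug/ml poly(dI-dC); 15 min compound preincubation; discontinuous kinetic read over 2 h at RT.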
WRN helicase inh-1 – blocks human WRN helicase; Q14191; WRN helicase unwinding, fluorescent forked duplex, kinetic; Potency, µM (highest dose often 114 µM), inactives show at the top dose activity change, negative = inhibition, most hits filed as inhibitors; actives 0.46% (n = 360,000); also: % is scaled to controls: 0 for no effect and ±100 for the full control effect; nearly all actives have a fitted effect of over 55% in size
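Enzyme (20 nM final) and test compound sit together 15 min at room temperature before substrate addition. Substrate is a single-forked duplex oligonucleotide (100 nM) labelled with fluorophore and quencher, with 2 mM ATP; helicase unwinding raises red fluorescence, read kinetically.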
FEN1 inh-1 – inhibitors of human flap endonuclease 1; P39748; Recombinant FEN1 flap cleavage, fluorescence, 15 min; Potency, µM (top dose mostly 114 µM), inactives show top-dose activity change, negative = inhibition, hits mostly inhibitors; actives 0.35% (n = 390,000); also: % is scaled to controls: 0 for no effect and ±100 for the full control effect; nearly all actives have a fitted effect of over 65% in size
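Recombinant FEN1 (10 nM) was preincubated with pin-transferred compounds for 15 min at room temperature, then flap DNA substrate (50 nM final) was added. Plates were read at 0 and 15 min, and normalized concentration–response data were fitted to a four-parameter Hill equation.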
L3MBTL1 inh-1 – inhibitors of human L3MBTL1. Q9Y468. AlphaScreen L3MBTL1–H3K9me1 peptide binding. Potency, µM (highest dose often 57.1 µM), for inactives: top-dose activity, negative = inhibition, usual class: inhibitors. actives 0.66% (n = 230,000). AID 485360; also: % is scaled to controls: 0 for no effect and ±100 for the full control effect; nearly all actives have a fitted effect of over 60% in size
Target sequence (Q9Y468 whole entry, looked up): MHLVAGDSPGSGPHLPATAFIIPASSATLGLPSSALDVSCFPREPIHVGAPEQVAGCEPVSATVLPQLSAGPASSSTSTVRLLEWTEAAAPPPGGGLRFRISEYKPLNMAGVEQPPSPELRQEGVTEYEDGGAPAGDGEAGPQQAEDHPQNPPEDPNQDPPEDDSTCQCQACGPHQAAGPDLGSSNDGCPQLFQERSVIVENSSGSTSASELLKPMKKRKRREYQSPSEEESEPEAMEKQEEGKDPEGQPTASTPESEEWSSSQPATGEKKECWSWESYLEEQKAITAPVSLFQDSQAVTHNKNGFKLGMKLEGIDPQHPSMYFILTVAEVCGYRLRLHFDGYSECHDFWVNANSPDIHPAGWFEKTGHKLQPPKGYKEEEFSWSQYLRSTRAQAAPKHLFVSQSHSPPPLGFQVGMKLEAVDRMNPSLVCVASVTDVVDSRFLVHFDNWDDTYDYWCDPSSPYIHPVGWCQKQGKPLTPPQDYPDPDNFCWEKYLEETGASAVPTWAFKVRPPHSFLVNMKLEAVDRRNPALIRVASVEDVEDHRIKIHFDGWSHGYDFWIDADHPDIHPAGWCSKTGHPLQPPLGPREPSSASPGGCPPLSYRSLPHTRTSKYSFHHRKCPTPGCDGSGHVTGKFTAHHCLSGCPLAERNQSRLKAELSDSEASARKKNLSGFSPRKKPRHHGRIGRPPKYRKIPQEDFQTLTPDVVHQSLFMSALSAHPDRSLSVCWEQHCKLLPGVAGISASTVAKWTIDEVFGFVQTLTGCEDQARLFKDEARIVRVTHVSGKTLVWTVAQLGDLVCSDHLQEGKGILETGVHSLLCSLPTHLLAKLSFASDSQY
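Read-out is AlphaScreen signal from streptavidin donor and nickel chelate acceptor beads (10 ug/mL final each) bridging L3MBTL1 (50 nM) and biotinylated K9-monomethylated H3(1-15) peptide (75 nM), after 30 min compound exposure at room temperature.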
BLM helicase inh-1 – blocks DNA unwinding by human BLM helicase | recombinant BLM DNA unwinding, fluorescence dequenching | Potency, µM (top dose mostly 56.1 µM), for inactives: at the highest dose activity change, negative = inhibition, most hits filed as inhibitors | actives 0.2% (n = 350,000);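 also: plate controls were vehicle for no effect and no enzyme for full effect; nearly all actives have a fitted effect of over 35% in size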
APE1 inh – APE1 (human) endonuclease inhibition. P27695. recombinant APE1, TAMRA/BHQ-2 abasic DNA cleavage fluorescence. Potency, µM (doses to about 65.8 µM), inactives show at the top dose activity change, negative = inhibition, most hits filed as inhibitors. actives 0.35% (n = 350,000). AID 2517;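 also: plate controls were vehicle for no effect and reference inhibitor for full effect; nearly all actives have a fitted effect of over 55% in size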
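Step 1: APE1 (0.75 nM) with compound, 15 min RT. Step 2: add 50 nM fluorophore/quencher THF duplex. Step 3: three fluorescence reads 60 s apart (525/598 nm); read 3 minus read 1 = reaction progress.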
RECQ1 conf – confirmation of human RECQ1 helicase inhibitors | shares compounds with RECQ1 inh-1 | RECQ1 helicase DNA unwinding, fluorescence | Potency, µM (titrated, usually from 229 µM), for the others: top-dose activity change, negative = inhibition, usual class: inhibitors | actives 28% (n = 610); also: % is scaled to controls: 0 for no effect and ±100 for the full control effect; nearly all actives have a fitted effect of over 45% in size
RECQ1 ADP FP – ADP displacement flagged in RECQ1 inhibitor counter-screen. shares compounds with RECQ1 inh-1. ADP fluorescence polarization displacement counterscreen. Potency, µM (top dose mostly 228 µM), inactives show top-dose activity change, negative = inhibition, actives largely listed as inhibitors. actives 27% (n = 530). AID 2711; also: % is scaled to controls: 0 for no effect and ±100 for the full control effect; nearly all actives have a fitted effect of over 45% in size
RECQ1 inh-2 – RECQ1 helicase inhibition confirmed, round 2 | AID 504841 | Potency, µM (doses to about 119 µM), without a hit: at the highest dose activity, negative = inhibition, actives largely listed as inhibitors | actives 15% (n = 1,100) | recombinant RECQ1 DNA unwinding, red fluorescence | shares compounds with RECQ1 inh-1; also: % is scaled to controls: 0 for no effect and ±100 for the full control effect; nearly all actives have a fitted effect of over 50% in size
L3MBTL1 inh-2 – L3MBTL1 binding inhibition validated. actives 91% (n = 500). L3MBTL1 methyl-lysine binding inhibition, biochemical qHTS. Potency, µM, usual class: inhibitors. AID 540279. shares compounds with L3MBTL1 inh-1; also: nearly all actives have a fitted effect of over 70% in size
AlphaScreen ctr2 – interferes with AlphaScreen signal in L3MBTL1 counterscreen; Potency, µM (titrated, usually from 57.1 µM), inactives show at the top dose activity change, negative = inhibition, usual class: inhibitors; shares compounds with L3MBTL1 inh-1; 500 tested, under 10 active; AlphaScreen counterscreen, signal inhibition; AID 602224; also: 0% is about no effect
FEN1 inh-2 – confirmation of human FEN1 inhibitors. shares compounds with FEN1 inh-1. FEN1 flap cleavage, TAMRA/BHQ2 fluorogenic DNA substrate. Potency, µM, actives largely listed as inhibitors. actives 79% (n = 880); also: nearly all actives have a fitted effect of over 60% in size
WRN helicase inh-2 – confirmation of human WRN helicase inhibitors. shares compounds with WRN helicase inh-1. WRN helicase DNA unwinding, fluorescence kinetic. Potency, µM (titrated, usually from 57.1 µM), without a hit: at the highest dose activity, negative = inhibition, hits mostly inhibitors. actives 63% (n = 610). AID 720497; also: nearly all actives have a fitted effect of over 65% in size
TO displacement – binds DNA, flagged in WRN inhibitor counterscreen; shares compounds with WRN helicase inh-1; thiazole orange DNA binding displacement, fluorescence; Potency, µM (highest dose often 57.1 µM), without a hit: top-dose activity change, negative = inhibition, usual class: inhibitors; actives 10% (n = 610); AID 720499;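 also: drop in dye fluorescence marks compound binding to DNA; % is scaled to controls: 0 for no effect and ±100 for the full control effect; nearly all actives have a fitted effect of over 60% in size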
BLM helicase inh-2 – counter-screen for WRN helicase inhibitors: human BLM helicase inhibition | shares compounds with WRN helicase inh-1 | Recombinant BLM helicase DNA unwinding, red fluorescence | Potency, µM (highest dose often 57.1 µM), inactives show at the top dose activity change, negative = inhibition, actives largely listed as inhibitors | actives 60% (n = 610); also: nearly all actives have a fitted effect of over 60% in size
* marks the source's active call; other numbers are inactive results; i = inactive; ? = inconclusive; . = not tested or not shown; ! = a repeat was not active; [ ] = another dose, or the depositor's remark. Calls follow the shape of the dose curve; as a rule, active = well fitted curve in the direction sought with a large enough effect; inconclusive = small, poorly fitted or top-dose-only effect, or another doubt; inactive = no such curve, though single readings can be large; an effect the other way counts as inactive or inconclusive. Potency is read from the fitted curve at half-maximal effect.

SMILES	RECQ1 inh-1	WRN helicase inh-1	FEN1 inh-1	L3MBTL1 inh-1	BLM helicase inh-1	APE1 inh	RECQ1 inh-2	FEN1 inh-2	others
Cn1nc(-c2ccccc2F)c2cc(C(=O)NCc3ccccc3Cl)sc21	.	.	0%	.	-9%	.	.	.
COc1cccc(-n2c(C)nc3c(cnn3-c3ccc(C)c(C)c3)c2=O)c1	.	.	?	.	-6%	.	.	.
COc1ccc(OC)c(N2C(=O)[C@@H]3C(c4ccccc4Cl)=NO[C@@H]3C2=O)c1	28µM*	40µM*	50µM*	3.5µM*	-6%	?	?	.	L3MBTL1 inh-2=3*;AlphaScreen ctr2=-2%;WRN helicase inh-2=22µM*;TO displacement=?;BLM helicase inh-2=17µM*
Cc1ccc(CNC(=O)c2ccc(-n3c(C)cc4c3CCCC4)cc2)cc1	.	.	-8%	.	-8%	.	.	.
CN(C)c1ncc2nc(-c3ccccc3)c(=O)n(CCc3ccccc3)c2n1	-13%	.	.	.	1%	?	.	.
O=Cc1cccn1-c1cccc([N+](=O)[O-])c1	0%	2%	-5%	-3%	4%	4%	.	.
CC(C1SC(=S)NC1=O)C1SC(=S)NC1=O (stereo not given)	.	?	.	.	.	.	.	?
CC1=CN2C(=N)/C(=C/c3ccc([N+](=O)[O-])o3)C(=O)N=C2S1	28µM*	32µM*	56µM*	35µM*	-18%	?	?	67*	L3MBTL1 inh-2=13*;AlphaScreen ctr2=-9%
Cc1ccc(-c2csc(NC(=O)/C=C/c3ccco3)c2C(=O)O)cc1	22µM*	40µM*	-30%	?	?	?	-30%	.	RECQ1 conf=?;RECQ1 ADP FP=-9%[91.9 µM];WRN helicase inh-2=?;TO displacement=-12%;BLM helicase inh-2=?
CCN1CCN(c2nc(Nc3ccc(NC(C)=O)cc3)nc(Nc3ccc(NC(C)=O)cc3)n2)CC1	32µM*	25µM*	?	.	18µM*	-4%	22µM*	?
O=C(CN(Cc1ccccc1)S(=O)(=O)c1ccccc1)N/N=C/c1ccccc1[N+](=O)[O-]	-8%	-12%	-20%	-5%	-8%	-4%	.	.	RECQ1 conf=1%;RECQ1 ADP FP=8%
CC(C)Cc1nnc(NC(=O)Cc2cccs2)s1	?	?	14%	?	-26%	?	56µM*	.
COc1ccc(N2CCN(c3ncnc4c3cnn4-c3ccc(F)cc3)CC2)cc1	.	.	3%	.	-2%	.	.	.
CC(C)C[C@H](NC(=O)[C@H](CC(C)C)NC(=O)[C@@H](Cc1c[nH]c2ccccc12)NC(=O)[C@H](Cc1ccccc1)NC(=O)[C@@H](Cc1c[nH]c2ccccc12)NC(=O)[C@H](CCC(N)=O)NC(=O)[C@H](CCC(N)=O)NC(=O)[C@@H]1CCCN1C(=O)[C@H](CCCCN)NC(=O)[C@@H]1CCCN1C(=O)[C@@H](CCCNC(=N)N)NC(=O)[C@@H]1CCCN1C(=O)CNC(=O)[C@H](CC(C)C)NC(=O)[C@H](CC(C)C)NC(=O)[C@H](Cc1ccc(O)cc1)NC(=O)CNC(=O)[C@H](C)NC(=O)[C@H](CO)NC(=O)[C@H](CC(N)=O)NC(=O)[C@H](CC(C)C)NC(=O)[C@@H](NC(=O)[C@H](Cc1c[nH]c2ccccc12)NC(=O)CN)[C@@H](C)O)C(N)=O	-18%	.	.	.	-9%	2%	.	.
N=C1/C(=C/c2ccc(-c3cccc(C(=O)O)c3)o2)C(=O)N=C2SC=C(c3ccccc3)N12	?	35µM*	?	.	?	?	?	24*
CCN(CCCCN1C(=O)c2ccccc2C1=O)c1ccc2c(c1)C(=O)N(C)C2=O	28µM*	?	-23%	-19%	-24%	?	?	.
CCCCNC(C(=O)Nc1ccc([N+](=O)[O-])cc1Br)c1ccccc1 (stereo not given)	-19%	?	3%	-6%	0%	20%	.	.	WRN helicase inh-2=1%;TO displacement=-8%;BLM helicase inh-2=-11%
Cc1ccc(N2CCC3CC2c2cc(-c4ccc(C(F)(F)F)cc4)ccc23)cc1 (stereo not given)	.	-1%	.	.	.	.	.	.
COc1cc(-c2ccc3ncnc(NCc4nc(C)cs4)c3c2)cc(OC)c1OC	.	.	.	.	.	.	.	?
COC(=O)/C(=C\c1ccc([N+](=O)[O-])o1)NC(=O)c1ccccc1	-21%	-9%	12%	.	-2%	-2%	.	.
Cc1ccnc(NS(=O)(=O)c2ccc(NC(=O)Cc3cccs3)cc2)n1	25µM*	40µM*	?	32µM*	-13%	?	?	.	L3MBTL1 inh-2=2.7*;AlphaScreen ctr2=-1%
O=C(O)c1cc(O)c2c(c1)C(=O)c1cccc(O)c1C2=O	3.2µM*!	27µM*	?	?	35µM*!	0.32µM*	.	4.3*	RECQ1 conf=126µM*;RECQ1 ADP FP=7.9µM*
CC1CCC2(CC1)NC(=O)N(CC(=O)Nc1sc3c(c1C(N)=O)CCC3)C2=O (stereo not given)	32µM*	50µM*	-30%	28µM*	?	?	?	.	L3MBTL1 inh-2=3.8*;AlphaScreen ctr2=6%
CC(C)Oc1ccc(C2C(C#N)=C(N)Oc3c2oc(CO)cc3=O)cc1 (stereo not given)	-1%	2%	6%	.	-4%	-6%	.	.
Cn1cnnc1SCC(=O)Nc1sc2c(c1C(N)=O)CCC2	32µM*	13µM*	32µM*	?	?	?	?	?
CC1=NN(c2ccccc2)C(=O)/C1=C\C=C1/N(C)c2ccccc2C1(C)C	-9%	10%	?	?	-6%	-3%	.	.

Assay outcomes from PubChem BioAssay.
